Test results as given in PubChem BioAssay (Tox21).
Inconclusive results are not listed. Calls of active or inactive are those of the source. Unless noted, calls come from the whole dose curve; as a rule, active = well fitted curve in the direction sought with a large enough effect in the repeat runs; inconclusive = weak or mixed curves; inactive = no such curve, though single readings can be large; an effect the other way counts as inactive or inconclusive.

Assays:
[1] = A CellTox Green Cytotoxicity Assay to monitor cytotoxicity in HEK293 cells - 32 hour (AID 1224881); note: nearly all actives have a fitted effect of over 40% in size
Method in brief: (§1)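 Fluorescence intensity, read at 0, 8, 16, 24, 32 and 40 h of compound treatment, reflected dye binding to DNA of dead HEK293 cells; compounds (23 nL, DMSO) were added 5 h after plating cells with reagent.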

[2] = A CellTox Green Cytotoxicity Assay to monitor cytotoxicity in HepG2 cells - 0 hour (AID 1224882); note: nearly all actives have a fitted effect of over 35% in size
Method in brief: (§2)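 Using 1536-well format, dye-containing HepG2 suspension was seeded, allowed 5 h at 37 C/5% CO2, dosed by pintool with compounds, positive and negative controls, and imaged for fluorescence across 40 h.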

[3] = A CellTox Green Cytotoxicity Assay to monitor cytotoxicity in HEK293 cells - 8 hour (AID 1224884); note: nearly all actives have a fitted effect of over 35% in size
Method in brief: as §1

[4] = qHTS RealTime-Glo MT Cell Viability Assay in HepG2 cells - 16 hour (AID 1224885); note: nearly all actives have a fitted effect of over 50% in size
Method in brief: (§3)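 Compound treatment began 5 h after plating HepG2 cells (600/well) with NanoLuc luciferase and prosubstrate. Plates stayed at 37 C for 40 h; luminescence was captured at six time points, 0 h through 40 h.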

[5] = qHTS RealTime-Glo MT Cell Viability Assay in HEK293 cells - 24 hour (AID 1224886); note: top concentration of the series differs between compounds; nearly all actives have a fitted effect of over 50% in size
Method in brief: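 Quantitative high-throughput screen of the Tox21 10K library in HEK293: cells and RealTime-Glo reagents plated together, compound added at 5 h, luminescence monitored through 40 h at 37 C.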

[6] = qHTS RealTime-Glo MT Cell Viability Assay in HEK293 cells - 8 hour (AID 1224887); note: top concentration of the series differs between compounds; nearly all actives have a fitted effect of over 50% in size
Method in brief: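 Viable HEK293 cells reduce a cell-permeant prosubstrate; the product diffuses out and is consumed by NanoLuc in the medium to give light. Compounds went in after a 5 h incubation and plates were read over the treatment course.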

[7] = A CellTox Green Cytotoxicity Assay to monitor cytotoxicity in HEK293 cells - 16 hour (AID 1224888); note: nearly all actives have a fitted effect of over 35% in size
Method in brief: as §1

[8] = qHTS RealTime-Glo MT Cell Viability Assay in HepG2 cells - 0 hour (AID 1224889); note: nearly all actives have a fitted effect of over 50% in size
Method in brief: as §3

[9] = A CellTox Green Cytotoxicity Assay to monitor cytotoxicity in HepG2 cells - 8 hour (AID 1224890); note: nearly all actives have a fitted effect of over 45% in size
Method in brief: as §2

[10] = qHTS assay to identify small molecule antagonists of the estrogen receptor alpha (ER-alpha) signaling pathway using the BG1 cell line in the presence of 0.1 nM 17-beta-estradiol - cell viability counter screen (AID 1259241); note: nearly all actives have a fitted effect of over 40% in size
Method in brief: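 Cells were plated and left 24 hr, compounds in DMSO were pinned in, 17beta-estradiol was added to 0.1 nM final, and after 22 hr CellTiter-Fluor reagent was added for 30 min before fluorescence was read.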

[11] = qHTS assay to identify small molecule antagonists of the androgen receptor (AR) signaling pathway using the MDA cell line in the presence of 0.5 nM R1881 - cell viability counter screen (AID 1259242); note: nearly all actives have a fitted effect of over 45% in size
Method in brief: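 Viability of MDA-kb2 cells was multiplexed with the luciferase AR readout; after 16 hr with compounds and R1881 at 0.5 nM final, CellTiter-Fluor fluorescence was recorded.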

[12] = qHTS assay to identify small molecule HDAC inhibitors (AID 1259364); note: potency is the fitted concentration of half-maximal effect;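 note: wild-type HCT-116 cells with endogenous class I/II HDAC activity; nearly all actives have a fitted effect of over 45% in size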
Method in brief: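 Read-out: luminescence of HDAC-Glo I/II reagent, 30 min RT, reflecting class I/II deacetylase activity in whole HCT-116 cells pre-exposed 2 h to DMSO-dissolved compounds.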

[13] = qHTS assay to identify small molecule HDAC inhibitors - cell viability counter screen (AID 1259365)
Method in brief: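 Counter screen in wild-type HCT-116 cells: compounds dissolved in DMSO are pin-transferred onto overnight-plated cells and left 2hr at 37C. ATP-based CellTiter-Glo luminescence then measures viable cells.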

[14] = qHTS assay to identify small molecule agonists of the sonic hedgehog signaling (Shh) pathway - cell viability counter screen (AID 1259366); note: nearly all actives have a fitted effect of over 50% in size; note: potency is the fitted concentration of half-maximal effect
Method in brief: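 Cells are plated at 2,000 per well and left 4hr at 37C, 5% CO2 before compound addition. After 23hr of treatment, CellTiter-Fluor reagent is added for 1hr at 37C and fluorescence is measured.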

[15] = qHTS assay to identify small molecule antagonists of the sonic hedgehog signaling (Shh) pathway - cell viability counter screen (AID 1259367); note: nearly all actives have a fitted effect of over 55% in size
Method in brief: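 Using CellTiter-Fluor, viability of Gli1-Luc reporter 3T3 cells is read by fluorescence in the wells used for the Shh luciferase assay. Treatment lasts 23 hr with conditioned medium, then reagent 1 hr at 37C.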

[16] = qHTS assay to identify small molecule agonists of the sonic hedgehog signaling (Shh) pathway (AID 1259368; calls by dose curve;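 note: NIH/3T3-derived 3T3Gli1-Luc cells carrying a stable Gli1-driven firefly luciferase reporter; series mostly up to about 92 µM; nearly all actives have a fitted effect of over 15% in size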)
Method in brief: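 A Gli1 transcriptional response element controlled firefly luciferase in 3T3Gli1-Luc cells. Compounds and a positive control were added 4 hr after plating, and cells were incubated a further 24 hr at 37 C before luminescence detection.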

[17] = target: Estrogen receptor (Homo sapiens) (UniProt P03372); assay: qHTS assay to identify small molecule antagonists of the estrogen receptor alpha (ER-alpha) signaling pathway using the BG1 cell line in the presence of 0.1 nM 17-beta-estradiol (AID 1259244); note: nearly all actives have a fitted effect of over 50% in size
Method in brief: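 Estradiol at 0.1 nM (final) stimulates the endogenous ER-alpha of VM7Luc4E2 cells carrying an ERE-driven luciferase; compounds are co-incubated 22 h at 37C and luciferase output quantified by luminescence.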

[18] = A CellTox Green Cytotoxicity Assay to monitor cytotoxicity in HepG2 cells - 32 hour (AID 1224883); note: nearly all actives have a fitted effect of over 50% in size
Method in brief: as §2

[19] = target: Androgen receptor (Homo sapiens) (UniProt P10275); assay: qHTS assay to identify small molecule antagonists of the androgen receptor (AR) signaling pathway using the MDA cell line in the presence of 0.5 nM R1881 (AID 1259243); note: nearly all actives have a fitted effect of over 50% in size; note: potency is the fitted concentration of half-maximal effect
Method in brief: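 Reporter cells cultured without CO2 receive test chemicals, then 0.5 nM R1881 final; after 16 hr at 37C, ONE-Glo is added and light output recorded.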

[20] = qHTS assay to identify small molecule phospholipidosis (PLD) inducers (AID 1259344; active = well fitted curve in the direction sought with a large enough effect; an effect the other way counts as inactive or inconclusive)
Method in brief: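 Fluorescent phospholipid staining (LipidTOX Red) measured by automated microscopy in fixed HepG2 cells after 24 h treatment; nuclei counterstained with Hoechst 33342; amiodarone as reference inducer.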

Measured: Potency

Androgen receptor (Homo sapiens), sequence (P10275 whole entry, looked up): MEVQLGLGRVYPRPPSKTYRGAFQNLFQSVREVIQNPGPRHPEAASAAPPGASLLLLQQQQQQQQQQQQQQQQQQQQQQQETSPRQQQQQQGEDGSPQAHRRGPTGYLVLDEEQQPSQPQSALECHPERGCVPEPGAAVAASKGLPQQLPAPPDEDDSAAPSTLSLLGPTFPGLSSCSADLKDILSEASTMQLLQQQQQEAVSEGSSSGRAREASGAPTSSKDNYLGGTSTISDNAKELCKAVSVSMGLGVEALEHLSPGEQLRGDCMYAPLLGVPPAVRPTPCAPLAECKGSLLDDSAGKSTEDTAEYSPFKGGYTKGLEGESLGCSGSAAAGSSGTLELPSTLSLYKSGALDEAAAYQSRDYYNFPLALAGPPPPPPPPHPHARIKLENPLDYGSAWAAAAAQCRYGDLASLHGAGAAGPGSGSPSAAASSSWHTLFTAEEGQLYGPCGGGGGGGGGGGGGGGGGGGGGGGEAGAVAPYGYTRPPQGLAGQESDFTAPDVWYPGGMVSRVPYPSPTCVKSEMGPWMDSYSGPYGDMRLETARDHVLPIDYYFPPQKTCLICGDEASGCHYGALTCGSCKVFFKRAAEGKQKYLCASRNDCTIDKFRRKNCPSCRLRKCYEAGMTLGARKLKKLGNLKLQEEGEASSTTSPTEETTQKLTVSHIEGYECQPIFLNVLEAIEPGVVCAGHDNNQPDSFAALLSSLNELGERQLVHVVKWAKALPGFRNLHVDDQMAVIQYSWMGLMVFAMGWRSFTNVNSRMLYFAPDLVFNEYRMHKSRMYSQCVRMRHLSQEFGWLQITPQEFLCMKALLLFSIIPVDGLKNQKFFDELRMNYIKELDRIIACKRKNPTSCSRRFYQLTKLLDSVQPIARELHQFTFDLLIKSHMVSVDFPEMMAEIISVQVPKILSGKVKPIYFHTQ
Estrogen receptor (Homo sapiens), sequence (P03372 whole entry, looked up): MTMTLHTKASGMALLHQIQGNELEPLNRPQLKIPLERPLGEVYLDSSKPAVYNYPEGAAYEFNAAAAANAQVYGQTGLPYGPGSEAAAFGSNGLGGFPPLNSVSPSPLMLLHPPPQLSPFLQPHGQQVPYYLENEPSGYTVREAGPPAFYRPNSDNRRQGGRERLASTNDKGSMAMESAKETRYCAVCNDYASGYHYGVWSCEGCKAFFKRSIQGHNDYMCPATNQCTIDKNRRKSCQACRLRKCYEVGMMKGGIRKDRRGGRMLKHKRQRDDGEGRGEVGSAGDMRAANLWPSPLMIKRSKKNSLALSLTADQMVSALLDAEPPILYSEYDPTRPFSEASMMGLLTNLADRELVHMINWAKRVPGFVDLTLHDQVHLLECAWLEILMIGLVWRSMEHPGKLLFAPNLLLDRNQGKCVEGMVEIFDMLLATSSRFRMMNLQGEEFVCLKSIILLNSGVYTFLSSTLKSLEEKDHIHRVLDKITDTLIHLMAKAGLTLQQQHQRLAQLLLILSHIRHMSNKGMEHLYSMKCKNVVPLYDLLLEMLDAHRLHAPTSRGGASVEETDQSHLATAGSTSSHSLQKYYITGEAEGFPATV

CCCCC(=O)Cl
not listed: [17] | [18] | [19] | [20]
inactive: all other assays above

CCS(=O)(=O)CCSP(=O)(OC)OC
not listed: [10] | [14] | [17] | [18] | [19] | [20]
inactive: all other assays above

CC(=O)C(Cl)Cl
not listed: [18] | [19] | [20]
inactive: all other assays above

C#CCN1C(=O)COc2cc(F)c(N3C(=O)C4=C(CCCC4)C3=O)cc21
not listed: [5] | [7] | [8] | [15] | [20]
inactive: all other assays above

COc1ccc2c(c1OC)CN1CCc3cc4c(cc3C1C2)OCO4 (centres undefined)
active: [19] 26.6 µM
not listed: [5] | [7] | [8] | [17]
inactive: all other assays above

CC(C)(C)NCC(O)c1cc(Cl)c(N)c(Cl)c1 (centres undefined)
active: [14] 11.9 µM
not listed: [3] | [5] | [10] | [15] | [16] | [17]
inactive: all other assays above

CCC1(c2ccccc2)C(=O)N=C(O)NC1=O (centres undefined)
not listed: [13] | [18] | [19] | [20]
inactive: all other assays above

CC(C)(C)OC(=O)c1ncn2c1[C@@H]1CCCN1C(=O)c1c(Br)cccc1-2
not listed: [10] | [15] | [16] | [17] | [18] | [19]
inactive: all other assays above

c1coc(-c2nc3ccccc3[nH]2)c1
active: [12] 0.611 µM
not listed: [5] | [6] | [9] | [19] | [20]
inactive: all other assays above

ClCC(Cl)Cl
not listed: [3] | [7] | [17] | [19] | [20]
inactive: all other assays above

COc1cc(OC)nc(Oc2cccc(Oc3nc(OC)cc(OC)n3)c2C(=O)O)n1
not listed: [17] | [18] | [20]
inactive: all other assays above

O=C(CCN1CC1)OCC(CO)(COC(=O)CCN1CC1)COC(=O)CCN1CC1
not listed: [9] | [10] | [17] | [18] | [19] | [20]
inactive: all other assays above

OCCSCSCCO
not listed: [5] | [7] | [8] | [19] | [20]
inactive: all other assays above

CNC(=O)Oc1ccccc1C1OCCO1
not listed: [5] | [7] | [8] | [10] | [20]
inactive: all other assays above

CC(CCc1ccccc1)NC(C)C(O)c1ccc(O)cc1 (centres undefined)
not listed: [9] | [18] | [19]
inactive: all other assays above

CCCCOP(=O)(O)OCCCC
not listed: [18] | [20]
inactive: all other assays above

CC(C(O)c1ccccc1)N(C)C/C=C/c1ccccc1 (centres undefined)
not listed: [16] | [18] | [20]
inactive: all other assays above

OC(c1ccccc1)(c1ccccc1)C1CCNCC1
not listed: [5] | [7] | [14] | [15] | [17] | [19]
inactive: all other assays above
